The source of these data is PubChem BioAssay.

Activity calls are given as the source filed them.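 How the source made its calls, unless noted: active means inhibition at or above 50% at 10 µM; inactive means inhibition below 50%.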

Experiment [1] can be described thus: inhibitors of TNFa-induced NFkB p65 translocation, primary screen, imaging, HUVEC, MLSMR starter and 10KST1 sets (AID 438;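 active means inhibition above 20% together with a positive visual image hit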;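 further: compound added about 3h40 before a 20 min TNFalpha stimulation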;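 on inhibition: signal is the nuclear over cytoplasmic p65 intensity ratio per well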). Particulars: HUVEC TNFa-induced p65 nuclear translocation; cell count: measured here: nuclei count (cytotoxicity indicator), at 2.08 µM; inhibition: at 2 µM, stronger effect = higher value, 0% TNFa-plus-vehicle, 100% no-TNFa wells.
The nature of experiment [2]: reduction of polyQ htt aggregates in cells – imaging, exon1htt(103Q)mCFP cells, high-content imaging, primary screen (AID 483;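 active means visual image review flags a hit and inhibition of aggregation exceeds 20%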;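 further: compound exposure lasted 3 days before fixation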;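 on nuclei count: percent of the per-plate median nuclei count of sample wells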). As to conditions: exon1htt(103Q)mCFP cell line, aggregate imaging, at 2 µM; inhibition of aggregation: stronger effect = higher value; nuclei count: measured here: cell count, toxicity.
The nature of experiment [3]: endothelial E-selectin expression blockers – imaging, HUVEC, immunofluorescence, MLSMR starter and 10KST1 sets, primary screen (AID 487;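 active means visually confirmed hit in the image check and inhibition above 20%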;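 on inhibition: signal is fraction of cell area covered by stained E-selectin grains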;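 on nuclei count: 100% = median nuclei count of all wells on the same plate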). Particulars: HUVEC TNFalpha-induced E-selectin immunofluorescence imaging, at 2 µM; inhibition: stronger effect = higher value; nuclei count: measured here: cell number, toxicity.
Experiment [4] addresses Voltage-gated potassium channel subunit beta-2 (Rattus norvegicus) (UniProt P62483). Nature of the experiment: inhibitors of rat Kvbeta2 reductase activity – biochemical, NADPH fluorescence, primary screen (AID 622;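 active means fluorescence slope higher than the sample average by over 3 SD, cut at about -0.22 in these data, passing the limit was not always enough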;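 further: slope of raw intensity against log time taken from 70 to 1610 s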). As to conditions: recombinant KvBeta, 4-cyanobenzaldehyde reduction, at 10 µM, stronger effect = higher value.
Experiment [5] has the same target. Put plainly: enhancers of rat Kvbeta2 NADPH turnover – biochemical, NADPH fluorescence, primary screen (AID 623;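 active means NADPH fluorescence slope more negative than the mean of all samples by about 3 SD, 99.7% confidence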;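 further: fluorescence intensity change per second fitted from 20 to 320 s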). Particulars: Recombinant KvBeta, NADPH fluorescence decrease slope, 10 min; at 10 µM; stronger effect = lower value.
Experiment [6] deals with Alpha-2C adrenergic receptor (Homo sapiens) (UniProt P18825). Put plainly: compounds altering alpha2C-coupled GIRK flux – cell-based, HEK293 alpha2C/GIRK1/2, thallium flux, primary screen (AID 624;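 active means fluorescence slope after compound addition differing from the mean of all screened samples at 99.7% confidence, in either direction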;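 further: slope of fluorescence ratio to pre-addition baseline per second over 15 to 24 s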). Particulars: thallium flux BTC fluorescence, at 10 µM, actives lie on both sides.
Experiment [7] can be described thus: blockers of RIG-like receptor reporter activation – cell-based, Sendai virus stimulus, luciferase, 10K MLSCN set, TLR/RLR signaling modifier project, primary screen (AID 602276).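 Further: firefly luciferase from ISG56 promoter only with Renilla not read in this screen; 0% = Sendai virus plus DMSO and 100% = medium plus DMSO without virus.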 As to conditions: HEK293 RL24 IRF3 luciferase reporter, at 10 µM, stronger effect = higher value. In general terms: A reporter such as luciferase makes a cellular process visible.
A short description of experiment [8]: TLR3 IRF3 reporter activation blockers – cell-based, poly I:C stimulus, luciferase, 10K MLSCN set, primary screen (AID 602277;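 active means inhibition of the reporter signal at or above 50%; inactive means inhibition below 50%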). As to conditions: HEK293-TLR3 RL24 IRF3 luciferase reporter, at 10 µM, stronger effect = higher value.

Sequence of Voltage-gated potassium channel subunit beta-2 (Rattus norvegicus) (P62483 whole entry, looked up): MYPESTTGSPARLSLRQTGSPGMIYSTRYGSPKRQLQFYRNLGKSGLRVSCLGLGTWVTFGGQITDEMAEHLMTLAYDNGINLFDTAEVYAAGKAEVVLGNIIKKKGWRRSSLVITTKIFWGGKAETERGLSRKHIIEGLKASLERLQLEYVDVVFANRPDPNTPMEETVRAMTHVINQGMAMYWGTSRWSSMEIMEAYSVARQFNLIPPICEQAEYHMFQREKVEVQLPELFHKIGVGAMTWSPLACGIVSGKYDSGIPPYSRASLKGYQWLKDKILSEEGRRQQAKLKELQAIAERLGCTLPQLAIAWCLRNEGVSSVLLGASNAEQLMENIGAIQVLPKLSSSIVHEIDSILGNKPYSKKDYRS
Sequence of Alpha-2C adrenergic receptor (Homo sapiens) (P18825 whole entry, looked up): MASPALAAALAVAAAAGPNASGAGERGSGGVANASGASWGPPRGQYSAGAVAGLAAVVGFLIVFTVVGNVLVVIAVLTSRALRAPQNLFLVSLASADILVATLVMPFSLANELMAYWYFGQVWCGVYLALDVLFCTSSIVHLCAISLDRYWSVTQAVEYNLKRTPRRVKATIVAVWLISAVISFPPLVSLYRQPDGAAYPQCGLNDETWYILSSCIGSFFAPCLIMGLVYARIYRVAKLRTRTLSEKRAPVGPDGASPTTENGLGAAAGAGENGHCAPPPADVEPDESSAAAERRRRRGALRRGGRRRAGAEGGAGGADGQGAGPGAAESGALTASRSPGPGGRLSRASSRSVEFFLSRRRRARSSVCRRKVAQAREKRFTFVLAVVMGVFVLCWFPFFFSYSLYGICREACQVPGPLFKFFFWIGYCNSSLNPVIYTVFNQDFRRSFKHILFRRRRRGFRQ

Regarding `Cc1cc(=O)oc2c1ccc1oc(/C(=N/O)c3ccccc3)c(C)c12`, the cell count in experiment [1] was found to be 456. For the same molecule, the inhibition in experiment [1] is -19% (inactive); in experiment [3] it was 1.5% (inactive); in experiment [7], 7.72% (inactive); in experiment [8], 13.6% (inactive). Moreover, the inhibition of aggregation in experiment [2] was 34.1% (inactive). Also, the nuclei count in experiment [2] was found to be 77.6%; in experiment [3], 110%. For the same molecule, the fluorescence slope in experiment [4] is -0.357 (inactive). Also, in experiment [5], the NADPH fluorescence slope was -3.7e-05 (inactive). The slope in experiment [6] is 0.00542 (inactive).
Consider `Cc1cc2cc(CCNC(=O)CC(C)C)c(=O)[nH]c2cc1C`, for which, in experiment [1], the cell count was 633. Besides, the inhibition in experiment [1] was -5.8% (inactive); in experiment [3], -40% (inactive); in experiment [7] it was -11.5% (inactive); in experiment [8], -9.56% (inactive). Moreover, the inhibition of aggregation in experiment [2] was 15.1% (inactive). In addition, the nuclei count in experiment [2] was determined as 83.5%; in experiment [3] it was 107%. Further, in experiment [4], the fluorescence slope was -0.595 (inactive). In experiment [5], the NADPH fluorescence slope is -2.7e-05 (inactive). For the same molecule, the slope in experiment [6] was 0.00623 (inactive).
For `COCCNC(=O)C(c1cccc(OC)c1)N(Cc1cccs1)C(=O)Cn1nnc2ccccc21` (centres undefined), in experiment [1], the cell count is 722. Also, the inhibition is -15.1% (inactive) in experiment [1], -34.3% (inactive) in experiment [3], 12.4% (inactive) in experiment [7] and 20.1% (inactive) in experiment [8]. In addition, the inhibition of aggregation in experiment [2] was 8% (inactive). Further, the nuclei count in experiment [2] and in experiment [3] was 109% throughout. Besides, in experiment [4], the fluorescence slope was -0.622 (inactive). In addition, in experiment [5], the NADPH fluorescence slope was -5.4e-05 (inactive). Further, in experiment [6], the slope is 0.00445 (inactive).
Consider `O=C(O)C1CC(=O)N(CCOc2ccccc2)C1` (centres undefined), for which the cell count in experiment [1] stood at 407. In addition, the inhibition in experiment [1] is 4.7% (inactive); in experiment [3] it was -59.8% (inactive); in experiment [7], 0.323% (inactive); in experiment [8], 15.8% (inactive). For the same molecule, in experiment [2], the inhibition of aggregation was 10.8% (inactive). The figures for the nuclei count in experiment [2] and in experiment [3] were 86.7% and 101%, respectively. In addition, the fluorescence slope in experiment [4] was -0.41 (inactive). Also, in experiment [5], the NADPH fluorescence slope was 4.3e-05 (inactive). Also, the slope in experiment [6] is 0.00593 (inactive).
For the molecule `Cc1ccc(NC(=O)CSc2nnc(-c3ccncc3)n2C)cc1C`, in experiment [1], the cell count was found to be 822. Moreover, the inhibition in experiment [1] is -13.9% (inactive); in experiment [3], -44.4% (inactive); in experiment [7] it was -15.3% (inactive); in experiment [8], -22.4% (inactive). In experiment [2], the inhibition of aggregation is 18.5% (inactive). In addition, the nuclei count turned out to be 85% in experiment [2] and 130% in experiment [3]. The fluorescence slope in experiment [4] was -0.591 (inactive). The NADPH fluorescence slope in experiment [5] is 4.1e-06 (inactive). Besides, the slope in experiment [6] is 0.00642 (inactive).
Turning to `CCN(Cc1cc2ccccc2[nH]c1=O)S(=O)(=O)c1ccccc1`, the cell count in experiment [1] came out at 642. In addition, the inhibition in experiment [1] is 7.5% (inactive); in experiment [3], 38.9% (inactive); in experiment [7], 12.2% (inactive); in experiment [8], 5.79% (inactive). For the same molecule, the inhibition of aggregation in experiment [2] was 9.9% (inactive). Moreover, the nuclei count in experiment [2] and in experiment [3] was 104% throughout. Besides, in experiment [4], the fluorescence slope is -0.627 (inactive). In experiment [5], the NADPH fluorescence slope is 1.2e-05 (inactive). Moreover, in experiment [6], the slope was 0.00647 (inactive).
For the molecule `O=C(C1CCC(CNc2c(N3CCCCC3)c(=O)c2=O)CC1)N1CCc2ccccc2C1` (centres undefined), the cell count in experiment [1] was 557. The inhibition was 8.9% (inactive) in experiment [1], 44% (inactive) in experiment [3], 8.75% (inactive) in experiment [7] and 33.5% (inactive) in experiment [8]. Also, in experiment [2], the inhibition of aggregation was -6.5% (inactive). The nuclei count in experiment [2] was determined as 95.1%; in experiment [3], 97.9%. Also, in experiment [4], the fluorescence slope was -0.51 (inactive). In experiment [5], the NADPH fluorescence slope is -1.9e-05 (inactive). Besides, the slope in experiment [6] is 0.00576 (inactive).
On to `OC(CN1CCN(c2ccccc2)CC1)c1ccc2c(c1)CCN2` (centres undefined), for which the cell count in experiment [1] came out at 604. Also, the inhibition in experiment [1] was -1.6% (inactive); in experiment [3], -60.6% (inactive); in experiment [7], 6.89% (inactive); in experiment [8], 32.4% (inactive). In experiment [2], the inhibition of aggregation was 9.3% (inactive). The nuclei count in experiment [2] turned out to be 82.3%; in experiment [3], 108%. Further, in experiment [4], the fluorescence slope was -0.571 (inactive). Also, in experiment [5], the NADPH fluorescence slope is -2.8e-05 (inactive). For the same molecule, the slope in experiment [6] is 0.00657 (inactive).
For the molecule `CCc1ccccc1NC(=O)c1cnc2n(c1=O)CCS2`, the cell count in experiment [1] turned out to be 582. Besides, the inhibition was -3.9% (inactive) in experiment [1], -4.7% (inactive) in experiment [3], 12.7% (inactive) in experiment [7] and -13.2% (inactive) in experiment [8]. The inhibition of aggregation in experiment [2] is -4.9% (inactive). The nuclei count is 94.6% in experiment [2] and 117% in experiment [3]. Also, the fluorescence slope in experiment [4] was -0.494 (inactive). Besides, the NADPH fluorescence slope in experiment [5] is -1.7e-05 (inactive). Also, the slope in experiment [6] is 0.00691 (inactive).
Take `COc1cccc(N2CCN(Cc3nc(N)nc(Nc4ccccc4)n3)CC2)c1`: in experiment [1], the cell count turned out to be 463. The inhibition in experiment [1] is -12.5% (inactive); in experiment [3], 44.7% (inactive); in experiment [7], 0.669% (inactive); in experiment [8], 15.7% (inactive). In addition, the inhibition of aggregation in experiment [2] was 18.2% (inactive). In addition, the nuclei count was found to be 84.7% in experiment [2] and 93.5% in experiment [3]. Further, the fluorescence slope in experiment [4] was -0.479 (inactive). The NADPH fluorescence slope in experiment [5] was -5.8e-06 (inactive). Besides, the slope in experiment [6] was 0.00543 (inactive).
With `CCC(=O)Nc1cc2nn(-c3ccccc3)nc2cc1Cl`, the cell count in experiment [1] was determined as 442. The inhibition in experiment [1] is -2.1% (inactive); in experiment [3], -94.2% (inactive); in experiment [7], -10.5% (inactive); in experiment [8], -46.9% (inactive). Further, the inhibition of aggregation in experiment [2] was 7.1% (inactive). The nuclei count in experiment [2] turned out to be 105%; in experiment [3], 255%. Besides, the fluorescence slope in experiment [4] was -0.413 (inactive). In experiment [5], the NADPH fluorescence slope was -5.9e-07 (inactive). In addition, the slope in experiment [6] is 0.00584 (inactive).
As for `Cc1oc(-c2ccccc2Cl)nc1CSCC(=O)N1CCCC1`, the cell count in experiment [1] turned out to be 319. The inhibition in experiment [1] was 9.3% (inactive); in experiment [3] it was 62.6% (active); in experiment [7], -10.3% (inactive); in experiment [8], 8.17% (inactive). In experiment [2], the inhibition of aggregation is 19.4% (inactive). Also, the nuclei count in experiment [2] came to 91.6%; in experiment [3], 102%. Further, the fluorescence slope in experiment [4] is -0.572 (inactive). Further, in experiment [5], the NADPH fluorescence slope was 5.9e-06 (inactive). Also, the slope in experiment [6] is 0.00514 (inactive).
As to `COc1cccc(-c2cc(C(F)(F)F)nc(NCc3ccco3)n2)c1`, the cell count in experiment [1] turned out to be 449. For the same molecule, the inhibition was 1.7% (inactive) in experiment [1], -25.2% (inactive) in experiment [3], -7.28% (inactive) in experiment [7] and 19.1% (inactive) in experiment [8]. In addition, in experiment [2], the inhibition of aggregation was 28.6% (inactive). In addition, the nuclei count worked out at 97.3% in experiment [2] and 94.3% in experiment [3]. Also, the fluorescence slope in experiment [4] is -0.469 (inactive). Further, in experiment [5], the NADPH fluorescence slope was -5.6e-06 (inactive). For the same molecule, the slope in experiment [6] was 0.00562 (inactive).
`CC(Sc1nnnn1C)C(=O)Nc1ccc(Oc2ccccc2)cc1` (centres undefined): in experiment [1], the cell count worked out at 354. For the same molecule, the inhibition was 0.5% (inactive) in experiment [1], -72.3% (inactive) in experiment [3], -8.41% (inactive) in experiment [7] and -9.23% (inactive) in experiment [8]. For the same molecule, in experiment [2], the inhibition of aggregation was -25.9% (inactive). The results for the nuclei count in experiment [2] and in experiment [3] were 105% and 125%, respectively. In experiment [4], the fluorescence slope is -0.505 (inactive). In experiment [5], the NADPH fluorescence slope was -2.8e-05 (inactive). For the same molecule, the slope in experiment [6] was 0.00778 (inactive).

In general, inhibition refers to the change of the read-out against control, counted positive when it falls.
